The text below walks through data of PubChem BioAssay (Tox21).

Each structure is given as a SMILES string. Several values for one entry are separate records, joined by “and”; a condition that tells them apart may be missing. Equal entries are not always repeated. Records with an inconclusive call do not appear. Where a call stands in place of a potency, no number is given. Some compounds were tested as several samples or in several runs, with calls that do not always agree. Activity calls are given as the source filed them. Calls come from the whole dose curve; as a rule, active = well fitted cell-killing curve with a large enough effect in the repeat runs; inconclusive = weak or mixed curves; inactive = no such curve, though single readings can be large or run the other way.
Potency is the fitted concentration of half-maximal effect.

The nature of this assay: qHTS assay for identifying genotoxic compounds that show differential cytotoxicity against isogenic chicken DT40 cell lines with known DNA damage response pathways - Rad54/Ku70 mutant cell line (AID 743015). Note: nearly all actives have a fitted effect of over 60% in size. As to conditions: DT40 Rad54/Ku70 mutant viability, CellTiter-Glo, 40 h; series mostly up to 66.8 µM. The text has this:
National Center for Advancing Translational Sciences [NCATS]
NIH Chemical Genomics Center [NCGC]
U.S. Environmental Protection Agency [EPA]
National Institutes of Environmental Health Sciences [NIEHS]
National Toxicology Program [NTP]
U.S. Food and Drug Administration [FDA]
DNA repair pathways play a critical role in cellular homeostasis by repairing DNA damage induced by endogenous processes and xenobiotics. Isogenic chicken DT40 cell lines deficient in different DNA repair pathways can be used to identify genotoxic compounds and aid in characterizing the nature of the DNA damage induced. Two DNA repair-deficient cell lines with disrupted genes, Rad54/Ku70 or Rev3, were used to screen the Tox21 10K compound library. Possible genotoxicity was based on the presence of a significant increase in cytotoxicity in one or more of the DNA repair-deficient cell lines compared to that observed in the parental DNA repair-proficient cell line. CellTiter Glo viability assay (Promega, Madison, WI) was used to measure cell viability in these cells after compound treatment. This assay includes the data from the Rad54/Ku70 mutant cell line.
Tox21 Assay Protocol Summary:
300 DT40 mutant cells in 5 uL/well were dispensed into white, solid-bottom 1536-well plates using a Multidrop Combi (ThermoFisher Scientific, Waltham, MA) dispenser. After the assay plates were incubated at 37 C/5% CO2 for approximately 0.5 hour, 23 nL of compounds dissolved in DMSO, positive controls or DMSO only was transferred into the assay plate by a pintool work station (Kalypsys, San Diego, CA). The assay plates were incubated at 37 C/5% CO2 for 40 hours. After 5 uL per well of CellTiter-Glo reagent was added into each well of the assay plates, the plates were incubated for 30 min at room temperature and the luminescence intensity of the plates was measured using a ViewLux (PerkinElmer, Shelton, CT) plate reader.
(qHTS replaces the single test concentration by a dilution series.)
As for `CN(C)/N=N/c1nc[nH]c1C(N)=O`, the Potency was 62 µM (active).

With `CCCCCCOCCOCCO`, the Potency entry is “inactive”.

As to `O=C1OC2(c3ccccc31)c1cc(I)c(O)c(I)c1Oc1c2cc(I)c(O)c1I`, the Potency was 17.4 µM (active) and 10.5 µM (active).

For the compound `CC(C)=CCO`, the Potency entry was “inactive”.

With `CCC/C=C/C=O`, the Potency result was “inactive”.

In the case of `C[C@]12CC[C@@H]3c4ccc(O)cc4CC[C@H]3[C@@H]1CC[C@@H]2O`, the Potency was 26.6 µM (active) and 54.5 µM (active).

In the case of `CCC(Cc1c(I)cc(I)c(N)c1I)C(=O)O` (stereo not given), the Potency result is “inactive”.

For `CC(=O)O[C@]1(C(C)=O)CC[C@H]2[C@@H]3C=C(C)C4=CC(=O)CC[C@]4(C)[C@H]3CC[C@@]21C`, the Potency was 15.4 µM (active).

For `COCCOCCOCCO`, the Potency result was “inactive”.

On to `c1ccc2c(c1)ccc1cc3c(ccc4ccccc43)cc12`, for which the Potency entry is “inactive”.

`CN(C)CCCN1c2ccccc2Sc2ccc(Cl)cc21`: the Potency is 11.9 µM (active) and 19.3 µM (active).

`Cc1ccc(S(=O)(=O)NCl)cc1`: the Potency entry was “inactive”.

For the compound `CN1CCOCC1`, the Potency result is “inactive”.

For the compound `CC(=O)O[C@]1(C(C)=O)CC[C@H]2[C@@H]3C=C(Cl)C4=CC(=O)CC[C@]4(C)[C@H]3CC[C@@]21C`, the Potency is 18.8 µM (active).

For the compound `NCCS(=O)(=O)O`, the Potency entry is “inactive”.

Take `Nc1ccc(N)c(Cl)c1`: the Potency entry is “inactive”.

With `OC[C@H]1O[C@@H]2O[C@H]3[C@H](O)[C@@H](O)[C@@H](O[C@H]4[C@H](O)[C@@H](O)[C@@H](O[C@H]5[C@H](O)[C@@H](O)[C@@H](O[C@H]6[C@H](O)[C@@H](O)[C@@H](O[C@H]7[C@H](O)[C@@H](O)[C@@H](O[C@H]1[C@H](O)[C@H]2O)O[C@@H]7CO)O[C@@H]6CO)O[C@@H]5CO)O[C@@H]4CO)O[C@@H]3CO`, the Potency entry is “inactive”.

On to `Oc1c(Cl)ccc(Cl)c1Cl`, for which the Potency result was “inactive”.

As for `CC(C)(C)c1cccc(C(C)(C)C)c1O`, the Potency result was “inactive”.

Consider `[O-]/[N+](=N\O)c1ccccc1`, for which the Potency result was “inactive”.

For the compound `COC(=O)CC(=O)OC`, the Potency result was “inactive”.

Consider `CCCCCCCC/C=C\CCCCCCCC(=O)O`, for which the Potency entry was “inactive”.

Turning to `Cc1ccc(S(=O)(=O)O)cc1C`, the Potency entry was “inactive”.

`NCCOCCO`: the Potency entry was “inactive”.

With `Nc1ccc2c(O)cc(S(=O)(=O)O)cc2c1`, the Potency entry was “inactive”.

As for `CC/C(=C(/CC)c1ccc(O)cc1)c1ccc(O)cc1`, the Potency was 26.6 µM (active) and 27.3 µM (active).

Regarding `CC[C@]12CCCN3CCc4c(n(c5ccccc45)[C@@](O)(C(=O)OC)C1)[C@@H]32`, the Potency entry is “inactive”.

Regarding `Brc1nc2ccccc2s1`, the Potency result was “inactive”.

Regarding `CCCOCCO`, the Potency entry is “inactive”.

On to `C[C@]12C=CC(=O)C=C1CC[C@H]1[C@@H]3C[C@@H](O)[C@](O)(C(=O)CO)[C@@]3(C)C[C@H](O)[C@@]12F`, for which the Potency is 48.6 µM (active).

For `C=C[C@H]1CN2CC[C@H]1C[C@H]2[C@H](O)c1ccnc2ccc(OC)cc12`, the Potency is 26.6 µM (active) and 13.3 µM (active) and 27.3 µM (active).

As to `c1ccc2c(c1)[nH]c1ccccc12`, the Potency entry is “inactive”.

Regarding `CC(C)(Oc1ccc(Cl)cc1)C(=O)O`, the Potency entry was “inactive”.

Take `CC(C)[N+](C)(CCOC(=O)C1c2ccccc2Oc2ccccc21)C(C)C`: the Potency result is “inactive”.

`O=Cc1ccccc1C=O`: the Potency is 11.9 µM (active) and 2.43 µM (active).

`CC1=CC(C)(C)Nc2ccccc21`: the Potency result was “inactive”.

Regarding `C/C=C/C(=O)N(CC)c1ccccc1C`, the Potency entry is “inactive and 48.6 µM (active)”.

Take `C=CCNCC=C`: the Potency result was “inactive”.

On to `CN(Cc1cnc2nc(N)nc(N)c2n1)c1ccc(C(=O)N[C@@H](CCC(=O)O)C(=O)O)cc1`, for which the Potency was 13.3 nM (active) and 1.7 nM (active).

In the case of `CCCCCCCCCCCCO`, the Potency result was “inactive”.
